Data reported in PubChem BioAssay (Tox21).
Several values for one entry are separate records, joined by “and”; a condition that tells them apart may be missing. Equal values may be shown once. Inconclusive results are not listed. A call without a number means that no potency is given here. Some compounds were tested as several samples or in several runs, with calls that do not always agree. Activity calls are given as the source filed them. Calls follow the shape of the dose curve; as a rule, active = well fitted curve in the direction sought with a large enough effect in the repeat runs; inconclusive = weak or mixed curves; inactive = no such curve, though single readings can be large; an effect the other way counts as inactive or inconclusive. Residues, ends and D or L forms follow the SMILES beside them.

Experiments:
[1] = A CellTox Green Cytotoxicity Assay to monitor cytotoxicity in HEK293 cells - 32 hour (AID 1224881); also: nearly all actives have a fitted effect of over 40% in size; also: potency is read from the fitted curve at half-maximal effect
Summary of the method: (§1)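 Dead-cell fluorescence measured kinetically: asymmetric cyanine dye, HEK293, 600 cells/well, 5 h settle, 23 nL cpd/DMSO, 37 C, reads 0–40 h every 8 h.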

[2] = A CellTox Green Cytotoxicity Assay to monitor cytotoxicity in HepG2 cells - 0 hour (AID 1224882); also: nearly all actives have a fitted effect of over 35% in size; also: potency is read from the fitted curve at half-maximal effect
Summary of the method: (§2)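 First, HepG2 cells (600/well) mixed with reagent were plated; second, after 5 h at 37 C they received compounds via pintool; third, fluorescence was measured at 0 h through 40 h at 8 h intervals.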

[3] = A CellTox Green Cytotoxicity Assay to monitor cytotoxicity in HepG2 cells - 32 hour (AID 1224883); also: nearly all actives have a fitted effect of over 50% in size; also: potency is read from the fitted curve at half-maximal effect
Summary of the method: as §2

[4] = A CellTox Green Cytotoxicity Assay to monitor cytotoxicity in HEK293 cells - 8 hour (AID 1224884); also: nearly all actives have a fitted effect of over 35% in size; also: potency is read from the fitted curve at half-maximal effect
Summary of the method: as §1

[5] = qHTS RealTime-Glo MT Cell Viability Assay in HepG2 cells - 16 hour (AID 1224885); also: nearly all actives have a fitted effect of over 50% in size; also: potency is read from the fitted curve at half-maximal effect
Summary of the method: (§3)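 Viability was tracked continuously by NanoLuc luminescence from prosubstrate reduced by living HepG2 cells, at successive time points over 40 h of compound exposure. Cells with reagent were preincubated 5 h at 37 °C before compound addition.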

[6] = qHTS RealTime-Glo MT Cell Viability Assay in HEK293 cells - 24 hour (AID 1224886); also: nearly all actives have a fitted effect of over 50% in size; also: potency is read from the fitted curve at half-maximal effect
Summary of the method: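 Viability tracked continuously by luminescence as live cells reduce a prosubstrate for NanoLuc; HEK293 cells preincubated 5 h, compound-treated at 37 C, and read at 0, 8, 16, 24, 32 and 40 h.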

[7] = qHTS RealTime-Glo MT Cell Viability Assay in HEK293 cells - 8 hour (AID 1224887); also: top concentration of the series differs between compounds; nearly all actives have a fitted effect of over 50% in size
Summary of the method: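 600 HEK293 cells per well, dispensed already mixed with RealTime-Glo MT reagents. Compound dosing came 5 h later. The same wells were read for luminescence at 0, 8, 16, 24, 32 and 40 h of exposure at 37 C.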

[8] = A CellTox Green Cytotoxicity Assay to monitor cytotoxicity in HEK293 cells - 16 hour (AID 1224888); also: nearly all actives have a fitted effect of over 35% in size
Summary of the method: as §1

[9] = qHTS RealTime-Glo MT Cell Viability Assay in HepG2 cells - 0 hour (AID 1224889); also: nearly all actives have a fitted effect of over 50% in size; also: potency is read from the fitted curve at half-maximal effect
Summary of the method: as §3

[10] = A CellTox Green Cytotoxicity Assay to monitor cytotoxicity in HepG2 cells - 8 hour (AID 1224890); also: nearly all actives have a fitted effect of over 45% in size; also: potency is read from the fitted curve at half-maximal effect
Summary of the method: as §2

| Structure (SMILES) | Potency [1] | Potency [2] | Potency [3] | Potency [4] | Potency [5] | Potency [6] | Potency [7] | Potency [8] | Potency [9] | Potency [10] |
| --- | --- | --- | --- | --- | --- | --- | --- | --- | --- | --- |
| Nc1ccc(O)c(C(=O)O)c1 | inactive | inactive | inactive | inactive | inactive | inactive | inactive | inactive | inactive | inactive |
| c1ccc2[nH]ccc2c1 | 6.81 µM (active) and inactive | inactive | 3.83 µM (active) and inactive | inactive | 15.2 µM (active) and inactive | 2.41 µM (active) and inactive | inactive | – | inactive | inactive |
| Nc1ccc(S(=O)(=O)Nc2nccs2)cc1 | inactive and 43.6 µM (active) | inactive and 43.6 µM (active) | inactive and 43.6 µM (active) | inactive and 49 µM (active) | inactive | inactive | inactive | – | inactive | inactive and 43.6 µM (active) |
| O=NO | inactive | inactive | inactive | inactive | inactive | inactive | inactive | inactive | inactive | inactive |
| O=C(O)c1[nH]n(-c2ccc(S(=O)(=O)O)cc2)c(=O)c1N=Nc1ccc(S(=O)(=O)O)cc1 | inactive | inactive | inactive | inactive | inactive | inactive | inactive | inactive | inactive | inactive |
| COC(=O)[C@H](Cc1ccccc1)NC(=O)[C@@H](N)CC(=O)O (H-Asp-Phe-OMe) | inactive | inactive | inactive | inactive | inactive | inactive | inactive | inactive | inactive | inactive |
| Cc1ccc(C)c(OCCCC(C)(C)C(=O)O)c1 | inactive | inactive | inactive | inactive | inactive | inactive | inactive | inactive | inactive | inactive |
| O=C(O)C(=O)O | inactive | inactive | inactive | inactive | inactive | inactive | inactive | inactive | inactive | inactive |
| OCCc1ccccc1 | inactive | inactive | inactive | inactive | inactive | inactive | inactive | inactive | inactive | inactive |
| O=C(O)c1cc(N=Nc2ccc(S(=O)(=O)Nc3ccccn3)cc2)ccc1O | inactive | inactive | inactive | inactive | inactive | inactive | inactive | inactive | 11 µM (active) and 21.9 µM (active) | inactive |
| O=C(C1CCCCC1)N1CC(=O)N2CCc3ccccc3C2C1 (stereo unspecified) | inactive | inactive | inactive | inactive | inactive | inactive | inactive | inactive | inactive | inactive |
| O=C(O)CCC(=O)O | inactive | inactive | inactive | – | inactive | inactive | inactive | inactive | inactive | inactive |
| Nc1ccc(C(=O)O)cc1 | inactive | inactive | inactive | inactive | inactive | inactive | inactive | inactive | inactive | inactive |
| CCC1(c2ccccc2)C(=O)NCNC1=O | inactive | inactive | inactive | inactive | inactive | inactive | inactive | inactive | inactive | inactive |
| NC(=O)c1ccccc1O | inactive | inactive | inactive | inactive | inactive | inactive | inactive | inactive | inactive | inactive |
| NS(=O)(=O)c1cc(C(=O)O)c(NCc2ccco2)cc1Cl | inactive | inactive | 19.6 µM (active) and inactive | inactive | inactive | inactive | – | inactive | inactive | inactive |
| CCCN(CCC)S(=O)(=O)c1ccc(C(=O)O)cc1 | inactive | inactive | inactive | inactive | inactive | inactive | inactive | inactive | inactive | inactive |
| CC(=O)NS(=O)(=O)c1ccc(N)cc1 | inactive | inactive | inactive | inactive | inactive | inactive | inactive | inactive | inactive | inactive |
| O=C(c1ccccc1)C(O)c1ccccc1 (stereo unspecified) | inactive | inactive | inactive | inactive | inactive | inactive | inactive | inactive | inactive | inactive |
| O=S(=O)(O)c1ccc2cc(O)ccc2c1 | inactive | inactive | inactive | inactive | inactive | inactive | inactive | inactive | inactive | inactive |
| O=C(O)/C=C\C(=O)O | inactive | inactive | inactive | inactive | inactive | inactive | inactive | inactive | inactive | inactive |
| O=c1ccc2ccccc2o1 | inactive | inactive | inactive | – | inactive | inactive | inactive | inactive | inactive | inactive |
| Cc1ccccc1C(OCCN(C)C)c1ccccc1 (stereo unspecified) | inactive | inactive | inactive | inactive | inactive | inactive | inactive | inactive | inactive | inactive |

| Structure (SMILES) | Potency [1] | Potency [2] | Potency [3] | Potency [4] | Potency [5] | Potency [6] | Potency [7] | Potency [8] | Potency [9] | Potency [10] |
| --- | --- | --- | --- | --- | --- | --- | --- | --- | --- | --- |
| NNC(=O)c1ccncc1 | inactive | inactive | inactive | inactive | inactive | inactive | inactive | inactive | inactive | inactive |
| CC(=O)Nc1nnc(S(N)(=O)=O)s1 | inactive | inactive | inactive | inactive | inactive | inactive | inactive | inactive | inactive | inactive |
| CCCCCCCCCCCCCCCC(=O)O | inactive | inactive | inactive | inactive | inactive | inactive | inactive | inactive | inactive | inactive |
| CC(C)[C@@H]1CC[C@@H](C)C[C@H]1O | inactive | inactive | inactive | inactive | inactive | inactive | inactive | inactive | inactive | inactive |
| C1N2CN3CN1CN(C2)C3 | inactive | inactive | inactive | inactive | inactive | inactive | inactive | inactive | inactive | inactive |
| CC(=O)OCC(COC(C)=O)OC(C)=O | inactive | inactive | inactive | inactive | inactive | inactive | inactive | inactive | inactive | inactive |
| NC(=O)NC1NC(=O)NC1=O (stereo unspecified) | inactive | inactive | inactive | – | inactive | inactive | inactive | inactive | inactive | inactive |
| CCCCC1C(=O)N(c2ccccc2)N(c2ccccc2)C1=O | inactive | inactive | inactive | inactive | inactive | inactive | inactive | inactive | – | inactive |
| CC(O)CN(CCN(CC(C)O)CC(C)O)CC(C)O (stereo unspecified) | inactive | inactive | inactive | inactive | inactive | inactive | inactive | – | inactive | inactive |
| O=C(O)CCCCCCCC(=O)O | inactive | inactive | inactive | inactive | inactive | inactive | inactive | inactive | inactive | inactive |
| CC(O)C(=O)O (stereo unspecified) | inactive | inactive | inactive | inactive | inactive | inactive | inactive | inactive | inactive | inactive |
| CCCNC(=O)NS(=O)(=O)c1ccc(Cl)cc1 | inactive | inactive | inactive | inactive | inactive | inactive | inactive | inactive | inactive | inactive |
| O=C1CN(/N=C/c2ccc([N+](=O)[O-])o2)C(=O)N1 | inactive | inactive | inactive | inactive | inactive | inactive | inactive | inactive | inactive | inactive |
| O=C1NC(=O)c2ccccc21 | inactive | inactive | inactive | – | inactive | inactive | inactive | inactive | inactive | inactive |
| Cc1ccc(S(=O)(=O)NC(=O)NN2CCCCCC2)cc1 | inactive | inactive | inactive | – | inactive | inactive | inactive | inactive | inactive | inactive |
| Cn1c(=O)c2[nH]cnc2n(C)c1=O | inactive | inactive | inactive | – | inactive | inactive | inactive | inactive | inactive | inactive |
| Cc1cc(=O)[nH]c(=S)[nH]1 | inactive | inactive | inactive | – | inactive | inactive | inactive | inactive | inactive | inactive |
| C/C=C/c1ccc(OC)cc1 | inactive | inactive | inactive | – | inactive | inactive | inactive | inactive | inactive | inactive |
| Cc1cc(=O)n(-c2ccccc2)n1C | 44.8 µM (active) and inactive | inactive | inactive | – | inactive | inactive | inactive | – | inactive | inactive |
| CC(C)(Oc1ccc(C2CC2(Cl)Cl)cc1)C(=O)O (stereo unspecified) | inactive | inactive | inactive | – | inactive | inactive | inactive | inactive | inactive | inactive |
| O=S(=O)(O)NC1CCCCC1 | inactive | inactive | inactive | – | inactive | inactive | inactive | inactive | inactive | inactive |
| CC(O)CO (stereo unspecified) | inactive | inactive | inactive | – | inactive | inactive | inactive | inactive | inactive | inactive |
| COc1ccc2[nH]cc(CCNC(C)=O)c2c1 | inactive | inactive | inactive | – | inactive | inactive | inactive | inactive | inactive | inactive |
